Source: PubChem BioAssay (NCI)
Compounds without any hit were thinned out: in the full panel of roughly 79,000, 15% have a hit. The source made the active and inactive calls. No stated cut-off is given here; in the data, active means growth inhibition above about 70%; inactive means the rest.

Assays:
[1] = NCI Yeast Anticancer Drug Screen. Data for the rad50 strain (AID 155);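 further: 0% = growth of vehicle-only cultures of the same strain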; conditions: S. cerevisiae rad50 strain growth inhibition, stronger effect = higher value
Procedure, shortened: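 Vehicle-treated cultures provide the reference for the growth inhibition reported for compound-exposed, repair-deficient yeast.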

[2] = NCI Yeast Anticancer Drug Screen. Data for the mec2-1 strain (AID 157); conditions: S. cerevisiae mec2-1 strain, stronger effect = higher value
Procedure, shortened: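 Strain: mec2-1 (DNA repair/cell cycle alteration). Compound exposure, then growth measured; inhibition expressed relative to vehicle.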

[3] = NCI Yeast Anticancer Drug Screen. Data for the sgs1 mgt1 strain (AID 161);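 further: 0% = growth of cultures given vehicle only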; conditions: S. cerevisiae sgs1 mgt1 strain, stronger effect = higher value
Procedure, shortened: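 Test agents were incubated with a DNA-repair-mutant yeast strain. Growth was then read and compared against vehicle-treated controls.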

[4] = NCI Yeast Anticancer Drug Screen. Data for the cln2 rad14 strain (AID 165);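 further: 0% = growth equal to vehicle treated cultures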; conditions: S. cerevisiae cln2 rad14 strain, stronger effect = higher value
Procedure, shortened: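 Compounds are applied to the cln2 rad14 yeast strain, and growth is then compared with that of vehicle-treated cultures to give inhibition.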

[5] = NCI Yeast Anticancer Drug Screen. Data for the bub3 strain (AID 167); conditions: S. cerevisiae bub3 mutant strain, stronger effect = higher value
Procedure, shortened: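 Mutant yeast screening strain plus compound; vehicle-treated cultures serve as the 0% inhibition reference.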

[6] = NCI Yeast Anticancer Drug Screen. Data for the wt1 strain (AID 149);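 further: 0% = growth of vehicle-treated wt1 cultures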; conditions: S. cerevisiae wt1 strain (SPY 50644) growth inhibition, stronger effect = higher value
Procedure, shortened: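 Each compound is tested on wt1 yeast and the loss of growth versus vehicle gives the inhibition value.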

[7] = NCI Yeast Anticancer Drug Screen. Data for the rad50EPP+ strain (AID 151);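 further: 0% = growth of vehicle-treated control cultures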; conditions: S. cerevisiae rad50 mutant strain, stronger effect = higher value
Procedure, shortened: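 Compounds were applied to the rad50EPP+ yeast strain, which bears a defined DNA repair alteration, and growth inhibition was determined relative to vehicle-treated cultures.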

[8] = NCI Yeast Anticancer Drug Screen. Data for the rad14 strain (AID 159);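 further: 0% = growth of vehicle-treated control cultures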; conditions: S. cerevisiae rad14 strain growth inhibition, stronger effect = higher value
Procedure, shortened: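 Inhibition of growth is reported for a repair-deficient yeast mutant following compound treatment, calculated relative to cultures that received vehicle.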

[9] = NCI Yeast Anticancer Drug Screen. Data for the CLN2oe strain (AID 163);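 further: 0% = growth of vehicle-only control cultures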; conditions: S. cerevisiae CLN2oe strain, stronger effect = higher value
Procedure, shortened: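 Growth of a genetically modified yeast strain is measured after compound exposure and compared with cultures given vehicle alone.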

[10] = NCI Yeast Anticancer Drug Screen. Data for the wt2 strain (AID 169); conditions: S. cerevisiae wt2 strain growth inhibition, stronger effect = higher value
Procedure, shortened: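 This strain belongs to a panel of yeast strains with defined genetic alterations in DNA damage repair or cell cycle control. Compounds are applied, and growth inhibition is measured against vehicle-treated cultures.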

[11] = NCI Yeast Anticancer Drug Screen. Data for the mlh1 strain (AID 171);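 further: 0% = growth of vehicle-treated control cultures of the same strain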; conditions: S. cerevisiae mlh1 strain growth inhibition, stronger effect = higher value
Procedure, shortened: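 Growth of the mutant yeast strain after compound exposure, expressed as inhibition relative to vehicle-only controls.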

[12] = NCI Yeast Anticancer Drug Screen. Data for the sgs1 strain (AID 173);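 further: 0% = growth of vehicle-only control cultures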; conditions: S. cerevisiae sgs1 mutant, stronger effect = higher value
Procedure, shortened: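 Growth of a yeast strain bearing a defined genetic alteration is measured after compound treatment. Inhibition is expressed relative to vehicle-only controls.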

[13] = NCI Yeast Anticancer Drug Screen. Data for the mlh1 rad18 strain (AID 175); conditions: S. cerevisiae mlh1 rad18 strain growth inhibition, stronger effect = higher value
Procedure, shortened: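 Read-out is yeast growth inhibition, calculated against vehicle-only controls. The compound was applied to a strain engineered with DNA damage repair alterations.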

[14] = NCI Yeast Anticancer Drug Screen. Data for the rad18 strain (AID 177); conditions: S. cerevisiae rad18 mutant growth inhibition, stronger effect = higher value
Procedure, shortened: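 Growth of the mutant yeast strain after compound exposure, normalised to vehicle-only cultures.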

[15] = at 5.0 µM (retest, dose inferred, filed as 0.5)
[16] = at 50.0 µM (retest, dose inferred, filed as 5.0)

Measured: growth inhibition

[C-]#[O+].[C-]#[O+].[Ir].[O-]c1ccc2ccccc2c1N=Nc1ccccc1
inactive: [1]; [15] -4% | [1]; [16] -4% | [2]; [15] -11% | [2]; [16] -11% | [2]; at 50.0 µM 69.5% | [3]; [15] 15% | [3]; [16] 15% | [3]; at 50.0 µM 62.1% | [4]; [15] -2% | [4]; [16] -2% | [4]; at 50.0 µM 50.7% | [5]; [15] -20% | [5]; [16] -20% | [5]; at 50.0 µM 55.1%
active: [1]; at 50.0 µM 74.5%

O=c1c2ccccc2[se]n1-c1cccnc1
inactive: [6]; at 1.2 µM -5% | [6]; at 3.7 µM -6% | [6]; at 11.0 µM 21% | [6]; at 33.0 µM 29% | [6]; at 100.0 µM 56% | [7]; at 1.2 µM 67% | [1]; at 1.2 µM -6% | [1]; at 3.7 µM 27% | [1]; [15] 8% | [1]; at 11.0 µM 65% | [1]; [16] 64% | [1]; at 50.0 µM 23.1% | [2]; at 1.2 µM -18% | [2]; at 3.7 µM 20% | [2]; [15] -20% | [2]; [16] 55% | [2]; at 50.0 µM -6.2% | [8]; at 1.2 µM -28% | [8]; at 3.7 µM 2% | [8]; at 11.0 µM 38% | [3]; [15] 58% | [3]; [16] 21% | [3]; at 50.0 µM 7.85% | [9]; at 1.2 µM 24% | [9]; at 3.7 µM 21% | [9]; at 11.0 µM 58% | [4]; [15] 9% | [4]; [16] 40% | [4]; at 50.0 µM 15.5% | [5]; at 1.2 µM 8% | [5]; at 3.7 µM 14% | [5]; [15] -28% | [5]; [16] 38% | [5]; at 50.0 µM -6.15% | [10]; at 1.2 µM 18% | [10]; at 3.7 µM 18% | [10]; at 11.0 µM 25% | [10]; at 33.0 µM 42% | [10]; at 100.0 µM 60% | [11]; at 1.2 µM 36% | [11]; at 3.7 µM 51% | [12]; at 1.2 µM 23% | [12]; at 3.7 µM 19% | [13]; [15] -14% | [13]; at 50.0 µM 43.9% | [14]; at 1.2 µM 12% | [14]; at 3.7 µM -26% | [14]; at 11.0 µM 3% | [14]; at 33.0 µM 42% | [14]; at 100.0 µM 58%
active: [7]; at 3.7 µM 94% | [7]; at 11.0 µM 98% | [7]; at 33.0 µM 98% | [7]; at 100.0 µM 87% | [1]; at 33.0 µM 92% | [1]; at 100.0 µM 90% | [2]; at 11.0 µM 77% | [2]; at 33.0 µM 98% | [2]; at 100.0 µM 94% | [8]; at 33.0 µM 89% | [8]; at 100.0 µM 84% | [9]; at 33.0 µM 84% | [9]; at 100.0 µM 83% | [5]; at 11.0 µM 81% | [5]; at 33.0 µM 98% | [5]; at 100.0 µM 91% | [11]; at 11.0 µM 98% | [11]; at 33.0 µM 99% | [11]; at 100.0 µM 93% | [12]; at 11.0 µM 80% | [12]; at 33.0 µM 96% | [12]; at 100.0 µM 82% | [13]; [16] 89%

O=c1c2ccccc2[se]n1-c1ccccc1
active: [1]; at 50.0 µM 70.2% | [2]; at 50.0 µM 88.8% | [3]; at 50.0 µM 81.3%
inactive: [1]; [15] 6% | [1]; [16] 29% | [2]; [15] -12% | [2]; [16] 32% | [3]; [15] -4% | [3]; [16] 23% | [4]; [15] -19% | [4]; [16] 26% | [4]; at 50.0 µM 66.6% | [5]; [15] -15% | [5]; [16] 21% | [5]; at 50.0 µM 4.2%

CC1CC(C)CC(C)C(O)/C(C#N)=C/C=C/CC(C2CCCC2C(=O)O)OC(=O)CC(O)C(C)C1 (stereo unspecified)
active: [6]; at 1.2 µM 97% | [6]; at 3.7 µM 99% | [6]; at 11.0 µM 99% | [6]; at 33.0 µM 99% | [6]; at 100.0 µM 98% | [7]; at 33.0 µM 93% | [7]; at 100.0 µM 97% | [1]; at 1.2 µM 94% | [1]; at 3.7 µM 97% | [1]; [15] 98% | [1]; at 11.0 µM 97% | [1]; at 33.0 µM 97% | [1]; [16] 98% | [1]; at 50.0 µM 92.6% | [1]; at 100.0 µM 97% | [2]; at 1.2 µM 96% | [2]; at 3.7 µM 98% | [2]; [15] 99% | [2]; at 11.0 µM 98% | [2]; at 33.0 µM 98% | [2]; [16] 99% | [2]; at 50.0 µM 94.5% | [2]; at 100.0 µM 98% | [8]; at 1.2 µM 98% | [8]; at 3.7 µM 98% | [8]; at 11.0 µM 98% | [8]; at 33.0 µM 99% | [8]; at 100.0 µM 98% | [3]; at 50.0 µM 93.7% | [9]; at 1.2 µM 86% | [9]; at 3.7 µM 96% | [9]; at 11.0 µM 97% | [9]; at 33.0 µM 97% | [9]; at 100.0 µM 97% | [4]; at 50.0 µM 92.4% | [5]; at 1.2 µM 93% | [5]; at 3.7 µM 98% | [5]; at 11.0 µM 98% | [5]; at 33.0 µM 98% | [5]; at 50.0 µM 93.3% | [5]; at 100.0 µM 98% | [11]; at 1.2 µM 90% | [11]; at 3.7 µM 98% | [11]; at 11.0 µM 98% | [11]; at 33.0 µM 98% | [11]; at 100.0 µM 98% | [12]; at 1.2 µM 95% | [12]; at 3.7 µM 97% | [12]; at 11.0 µM 98% | [12]; at 33.0 µM 97% | [12]; at 100.0 µM 97% | [13]; [15] 98% | [13]; [16] 98% | [13]; at 50.0 µM 91.6% | [14]; at 1.2 µM 96% | [14]; at 3.7 µM 97% | [14]; at 11.0 µM 98% | [14]; at 33.0 µM 97% | [14]; at 100.0 µM 97%
inactive: [7]; at 1.2 µM -17% | [7]; at 3.7 µM 21% | [7]; at 11.0 µM 68% | [3]; [15] 15% | [3]; [16] 2% | [4]; [15] 8% | [4]; [16] -20% | [5]; [15] 10% | [5]; [16] -7%
